Results as given in PubChem BioAssay AID1159580 (chemical genetic matrix, 2015).
“And” between values parts separate entries of the source, which are not always exact repeats. Equal entries are not always repeated. Hit rate of the full screen: of about 5,500 compounds, about 2,000 (36%) were called active. Not shown: some 18% with an inconclusive outcome. Cut-off read from the data, not from the text of the source: active = normalized growth mostly below about 0.91 (no sharp cut-off); inconclusive = no clear call, values can overlap the other calls; inactive = mostly above about 0.92. The list shows a part of the results.

Experiment: chemical genetic growth profiling, strain panel (AID 1159580);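 note: tested at 20 µM; growth read once vehicle control cultures reached saturation at 30 °C; 1 = growth at the plate median or of vehicle wells; lower values mean less growth of the strain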
Conditions: S. cerevisiae deletion strains, growth OD

Measured: normalized growth

Nc1c(Br)cc(Br)cc1CNC1CCC(O)CC1 (centres undefined)
inactive: locus YAL021C, strain ccr4, hits give low values 1.01 | locus YAL026C, strain drs2, hits give low values 0.968 | locus YAL030W, strain snc1, hits give low values 1.01 | locus YBL061C, strain skt5, hits give low values 1.02 | locus YBR009C, strain hhf1, hits give low values 1.03 | locus YBR021W, strain FUR4, hits give low values 0.996 | locus YBR023C, strain chs3, hits give low values 1.01 | locus YBR171W, strain sec66, hits give low values 1.02 | locus YBR229C, strain ROT2, hits give low values 1.01 | locus YBR231C, strain swc5, hits give low values 1.01 | locus YBR279W, strain paf1, hits give low values 1.01 | locus YCL011C, strain gbp2, hits give low values 1.02 | locus YCL016C, strain dcc1, hits give low values 1.01 | locus YCL029C, strain bik1, hits give low values 1 | locus YCL061C, strain MRC1, hits give low values 1.02 | locus YCL069W, strain vba3, hits give low values 1.02 | locus YCR088W, strain abp1, hits give low values 1.02 | locus YDL005C, strain med2, hits give low values 1.02 | locus YDL035C, strain GPR1, hits give low values 1.01 | locus YDL040C, strain nat1, hits give low values 0.992 | locus YDL074C, strain BRE1, hits give low values 1.01 | locus YDL101C, strain DUN1, hits give low values 1.02 | locus YDL134C, strain PPH21, hits give low values 1.01 | locus YDL185W, strain tfp1, hits give low values 0.996 | locus YDL192W, strain arf1, hits give low values 0.995 | locus YDR001C, strain nth1, hits give low values 1.01 | locus YDR069C, strain doa4, hits give low values 0.985 | locus YDR101C, strain arx1, hits give low values 0.985 | locus YDR137W, strain rgp1, hits give low values 0.949 | locus YDR150W, strain NUM1, hits give low values 1 | locus YDR159W, strain sac3, hits give low values 0.997 | locus YDR162C, strain NBP2, hits give low values 1.01 | locus YDR195W, strain ref2 1 | locus YDR297W, strain sur2, hits give low values 0.982 | locus YDR318W, strain mcm21, hits give low values 1 | locus YDR334W, strain swr1, hits give low values 1.02 | locus YDR335W, strain msn5, hits give low values 0.992 | locus YDR388W, hits give low values 1.01 | locus YDR392W, strain spt3, hits give low values 0.966 | locus YDR502C, strain sam2, hits give low values 0.991 | locus YEL003W, strain gim4, hits give low values 1.01 | locus YEL037C, strain rad23, hits give low values 1.02 | locus YEL061C, strain CIN8 (second series), hits give low values 1.02 | locus YEL061C, strain CIN8, hits give low values 1.01 | locus YER015W, strain faa2, hits give low values 1.02 | locus YER016W, strain bim1, hits give low values 1 | locus YER110C, hits give low values 1 | locus YER111C, strain swi4, hits give low values 1.02 | locus YER155C, strain BEM2 (second series), hits give low values 0.992 | locus YER155C, strain BEM2, hits give low values 1.01 | locus YER167W, strain BCK2, hits give low values 1.02 | locus YFR010W, strain ubp6, hits give low values 1.03 | locus YGL078C, strain dbp3, hits give low values 0.98 | locus YGL086W, strain mad1, hits give low values 0.996 | locus YGL167C, strain pmr1, hits give low values 1 | locus YGL173C, strain kem1, hits give low values 1.03 | locus YGL227W, strain vid30, hits give low values 1.01 | locus YGL240W, strain doc1, hits give low values 0.981 | locus YGL248W, strain PDE1, hits give low values 0.997 | locus YGL253W, strain hxk2, hits give low values 1.01 | locus YGR078C, strain PAC10, hits give low values 0.994 | locus YGR135W, strain pre9, hits give low values 0.984 | locus YGR252W, strain gcn5, hits give low values 0.955 | locus YHR013C, strain ard1, hits give low values 1.02 | locus YHR027C, strain rpn1, hits give low values 1 | locus YHR030C, strain SLT2, hits give low values 1 and 1.04 | locus YHR079C, strain IRE1 (second series), hits give low values 1.01 | locus YHR079C, strain IRE1, hits give low values 1.03 | locus YHR094C, strain hxt1, hits give low values 0.998 | locus YHR129C, strain ARP1, hits give low values 1.01 | locus YHR142W, strain chs7, hits give low values 1.02 | locus YHR200W, strain rpn10, hits give low values 0.999 | locus YIL066C, strain RNR3, hits give low values 1 | locus YIL073C, strain SPO22, hits give low values 1.04 | locus YIL125W, strain kgd1, hits give low values 0.999 | locus YIR030C, strain dcg1, hits give low values 0.997 | locus YJL092W, strain hpr5, hits give low values 1.02 | locus YJL095W, strain BCK1 (second series), hits give low values 0.98 | locus YJL095W, strain BCK1, hits give low values 0.973 and 1.04 | locus YJL115W, strain asf1, hits give low values 1.02 | locus YJL129C, strain trk1, hits give low values 1.02 | locus YJL134W, strain LCB3, hits give low values 1.01 | locus YJL154C, strain vps35, hits give low values 1.02 | locus YJL164C, strain tpk1, hits give low values 1.01 | locus YJL166W, strain qcr8, hits give low values 1.02 | locus YJL168C, strain set2, hits give low values 1 | locus YJL187C, strain SWE1 (second series), hits give low values 0.993 | locus YJL187C, strain SWE1, hits give low values 0.988 | locus YJR043C, strain POL32, hits give low values 1.02
